B1: chr11:214995:215097:+|3pUTR|ENSG00000177963|unk|total|mutant (ssRNA)
RNA: GGGAGUUCUACAGUCCGACGAUCCCUCCUUCCUACUGGUUCCGACUACACUUACAACAAGGAAAAUGCCCCUCGUGUGACCACCGAUUGAGAUUUAUACCACAUACCACACACCGCCACAGAAACAUCAUCUUGAAAUAAAGACAACAGAGGAUUGAGCAUCA
B2: chr5:157162449:157163658:-|CDS|ENSG00000170613|control|control|control (ssRNA)
RNA: GGGAGUUCUACAGUCCGACGAUCGGUCACAUCACAUGACAGAGAGGUAGAUAUCGUGGCUAAGAUGGUGGAGAAGCAAAACAUAGAGGCCAAAGUGGAGAAAGCCCAGGGUGGCCAGGAGCUGGAGAUGAUCAGUGGCACUAUCAACAGAGGAUUGAGCAUCA
B3: chr1:234405902:234406099:-|CDS|ENSG00000059588|control|control|control (ssRNA)
RNA: GGGAGUUCUACAGUCCGACGAUCCCUUAUAGUUGUGCUGCAGUGGUGUUUCAAUCACAAUUUUAGUGUUCGACUGUAUGCUUUAGUUGCUCUUAAGAAACUCUGGACUGUGUGUAAAGUGUUAAGUGUUGAAGAAUUUGAUGCCAACAGAGGAUUGAGCAUCA
B4: chr6:136278143:136278257:-|CDS|ENSG00000029363|unk|total|mutant (ssRNA)
RNA: GGGAGUUCUACAGUCCGACGAUCACAUCCGGUGAUAUUUGGCCUGGCCUUUCAGCUUAUGAUAACCGUCCCCGAUCACCCCACCGUCCUUCACCUAUUGCUACACCACCCCGUCAGAGUUCAUCUUGCUCUGAUGCUCCCAUGCAACAGAGGAUUGAGCAUCA
B5: chr1:15430058:15430159:+|3pUTR|ENSG00000142634|msi1|FALSE|unique (ssRNA)
RNA: GGGAGUUCUACAGUCCGACGAUCCCUGGAAGCUACGCGGACUUGCAGAGGUUUUAUUUUUUGGCCUUAGAAUCUGCAGAAAUUAGGAGGCACCGAGCCCAGCGCAGCAGCCUCGGACCCGGAUUGCGUUUGCCUUAGCGGAUACAACAGAGGAUUGAGCAUCA
B6: ENSG00000070961:be:win_4001|3pUTR|ENSG00000070961|bound_else_gene|NA|bound_elsewhere_windowed (ssRNA)
RNA: GGGAGUUCUACAGUCCGACGAUCAGUAAAACUGGGCAAGACAAAGAGCCCUGGAUCGUUGAAUUGAUAGUUUAAUUUCUGCUGUUGGCUGUUAAUAAUUUGGAUUAUUUAUGUUUAUAAAUGAUACAGAUCUGUUUACAAGGUCAACAGAGGAUUGAGCAUCA
B7: ENSG00000005810:stop:overlap|stop_codon|ENSG00000005810|stop_codon|NA|stop_codon (ssRNA)
RNA: GGGAGUUCUACAGUCCGACGAUCCACCCACUGGGGAAGAGUUUGCUCUGGGAUGUGGAGUGUGCAGAAAUGCCCACACUUUUUAGAACACGCAGAUCCUUUGUCUACAGAGAGAAAAAUUGCCUUCAUCCCCCAAGAGGAUGCCAACAGAGGAUUGAGCAUCA
B8: chr2:105361111:105361195:-|3pUTR|ENSG00000115641|msi1_unk|total|mutant (ssRNA)
RNA: GGGAGUUCUACAGUCCGACGAUCCUUUCUCACCCAGGCAAUCUUGCCUUCUGGUUUCUUCCAGCCACAUUGAGACUUUCUUCCCGUGCUUUUCAGUGAUACUCACGUUUGCUUAAACCCUUCCGUGCUUUGUGACCGUUCAGUCAACAGAGGAUUGAGCAUCA
B9: ENSG00000071054:stop:overlap|stop_codon|ENSG00000071054|stop_codon|NA|stop_codon (ssRNA)
RNA: GGGAGUUCUACAGUCCGACGAUCCUGGUGGCAGCAGUCAGGUUUAUUUCAUGACCUUAGGCAGGACUUCUCUUCUGAGCUGGUAGAAGCAGUGUGAUCCAGGGAUUACUGGCCUCCAGAGUCUUCAAGAUCCUGAGAACUUGGCAACAGAGGAUUGAGCAUCA
B10: ENSG00000198589:be:win_9701|3pUTR|ENSG00000198589|bound_else_gene|NA|bound_elsewhere_windowed (ssRNA)
RNA: GGGAGUUCUACAGUCCGACGAUCCAAGGAUUUGGAAUGAACAAUUCAGUUUGACAGAAAAAGCUGAAUAAAAUGGCAUCUGUAAUUGAAUUGUUGGAAAUGCCUUUUUUGCUCCUAAAUUUUAAACAUCAUUAAUAAAAUAAUCAACAGAGGAUUGAGCAUCA
B11: chrX:85861749:85861850:-|3pUTR|ENSG00000188419|msi1|total|mutant (ssRNA)
RNA: GGGAGUUCUACAGUCCGACGAUCCUAAUUUAAAAUUUCAGAAAAUGCUAUUAAAGAAUUUUGAUUCAAGUAUUUAAACUGUUCCGUUAUGCAUGCUUCUUAUUAACCGAAAAUGAUAAUACCAUUCCGUUCCGUGAUCAGUAUCAACAGAGGAUUGAGCAUCA
B12: chr10:62094764:62094865:+|3pUTR|ENSG00000150347|msi1|FALSE|unique (ssRNA)
RNA: GGGAGUUCUACAGUCCGACGAUCGAUGAACUCCCCAACCCACUGUGCCCCUCCCGCAACACUACCAGUAGACUUUAGAACCAUAGUUAACUAAGUCUUUUACCUCUGAGAUACUUAAUUCUGGGAAAAUUGGUGACAAUUUUCCAACAGAGGAUUGAGCAUCA
B13: chrX:85861749:85861850:-|3pUTR|ENSG00000188419|msi1|FALSE|unique (ssRNA)
RNA: B11 RNA with C83U, C84A, C126U, C127A, C131U, C132A
B14: chr11:62152232:62152344:+|3pUTR|ENSG00000149503|unk|total|mutant (ssRNA)
RNA: GGGAGUUCUACAGUCCGACGAUCUGCUCUGUAAACCGUUGUUUUAAUUCCGCUGAAUGUCCGCAUUUCCGUCUUUGGCAUUUCCGCGUUUGGGAGGCCGAUUAAUAAAGUAUAUUCCUUCAAGCCUGCUGUUGAUACCAUGAACAACAGAGGAUUGAGCAUCA
B15: ENSG00000013293:stop:overlap|stop_codon|ENSG00000013293|stop_codon|NA|stop_codon (ssRNA)
RNA: GGGAGUUCUACAGUCCGACGAUCAACACAAACAGAACUCAGAGGCCCUGAUUGCAAAUGAUGAGUUAGAUUACUCUCCAGAGUAGGAGAAACACACAAGUGGGUAGAAAUGGUGAUGACUGAUUUUCAGUAACUUAACCUGUGCAACAGAGGAUUGAGCAUCA
B16: chr11:62152232:62152344:+|3pUTR|ENSG00000149503|unk|FALSE|unique (ssRNA)
RNA: GGGAGUUCUACAGUCCGACGAUCUGCUCUGUAAAUAGUUGUUUUAAUUUAGCUGAAUGUUAGCAUUUUAGUCUUUGGCAUUUUAGCGUUUGGGAGGUAGAUUAAUAAAGUAUAUUCCUUCAAGCCUGCUGUUGAUACCAUGAACAACAGAGGAUUGAGCAUCA
B17: chr8:9779869:9779970:+|3pUTR|ENSG00000173273|msi1|FALSE|unique (ssRNA)
RNA: GGGAGUUCUACAGUCCGACGAUCGGAAUUUCUAGCUUUUCAAGCAGCAUAAGUAGAAUCAACAUUAGGAUGUUUUCAUGAAAUAGCAUCCUUAUACUUCUUUGAGCUUGAUGUUAGUGGCUAGACUGAUUUCCCUUUGCUCUCCAACAGAGGAUUGAGCAUCA
B18: chr5:136976780:136976881:-|3pUTR|ENSG00000152377|msi1|FALSE|unique (ssRNA)
RNA: GGGAGUUCUACAGUCCGACGAUCCUUAAAUUAGCAUGUUCCAAUCCAGUCGGCAUUGCCUGAAUACAGUAGCAUCAUACCUAUAGUUGGUCUUAGAUAAGAAAUGAACUACUUGAUAUAGCAAAGUCCUUUGGCUUCGUAAAUCAACAGAGGAUUGAGCAUCA
B19: chr5:136976780:136976881:-|3pUTR|ENSG00000152377|msi1|total|mutant (ssRNA)
RNA: B18 RNA with U31C, A32C, U69C, A70C, U83C, A84C, U93C, A94C, U118C, A119C
B20: ENSG00000070961:be:win_4401|3pUTR|ENSG00000070961|bound_else_gene|NA|bound_elsewhere_windowed (ssRNA)
RNA: GGGAGUUCUACAGUCCGACGAUCGUUAUGACAUCUGUCCUAAUUAGUUUCUUAAAUACAUUUACUACUUAAUGGUUUUGAAGCAACUGUUUAAUUUUUAAAAUUUUUGAAAACUUGCUAAUAACCUUUUGUUCAGAAUUUAGUCAACAGAGGAUUGAGCAUCA

Positions count from the first letter of the chain named. In all, about 5,800 sequences were measured (“enrichment r”: median about 0.54, highest 2% from about 16 on). Only a selection was taken, and the highest values are over-represented in it overall.

For the assay, the target named is MSI1 full-length (mouse, UniProt Q61474 1-362). Nature of the assay: nsRBNS (natural sequence RNA bind-n-seq); RBNS binding buffer (assumed for nsRBNS): 25 mM Tris pH 7.5, 150 mM KCl, 3 mM MgCl2, 0.01% Triton X-100, 500 ug/ml BSA, 20 U/ml SUPERase-In, 4 C; UNK is unkempt and MSI1 is Musashi-1; names of the RNAs are library labels; protein concentration not given here; high values mean tight binding.
MSI1 full-length, sequence (Q61474 whole entry): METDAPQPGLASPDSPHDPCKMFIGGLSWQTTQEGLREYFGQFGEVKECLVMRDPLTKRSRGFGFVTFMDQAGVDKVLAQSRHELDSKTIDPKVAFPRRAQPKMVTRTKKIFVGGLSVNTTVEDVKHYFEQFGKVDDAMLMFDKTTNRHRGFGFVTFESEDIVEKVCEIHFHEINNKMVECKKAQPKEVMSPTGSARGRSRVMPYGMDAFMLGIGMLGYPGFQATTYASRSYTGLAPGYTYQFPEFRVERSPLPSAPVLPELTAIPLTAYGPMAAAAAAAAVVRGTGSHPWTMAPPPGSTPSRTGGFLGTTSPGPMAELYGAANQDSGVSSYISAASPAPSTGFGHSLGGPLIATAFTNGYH
Molecule B1 showed a binding signal of 0.839 enrichment R.
In turn, B2 yielded a binding signal of 0.709 enrichment R.
Regarding B3, the binding signal came to 0.964 enrichment R.
Then B4, with 0.739 enrichment R; and B5, with 0.989 enrichment R.
The molecule B6 registered a binding signal of 0.47 enrichment R.
As to B7, the binding signal amounted to 0.439 enrichment R.
For the molecule B8, the binding signal turned out to be 0.426 enrichment R.
B9 yielded a binding signal of 0.605 enrichment R.
The result for B10 reads 0.605 enrichment R; that for B11, 0.789 enrichment R.
B12 came in with a binding signal of 12.5 enrichment R.
Molecule B13 yielded a binding signal of 54.6 enrichment R.
As to B14, the binding signal is 0.406 enrichment R.
The molecule B15 registered a binding signal of 18.5 enrichment R.
As for B16, the binding signal came out at 70 enrichment R.
For B17, the binding signal amounted to 0.275 enrichment R.
B18 came in with a binding signal of 71.2 enrichment R.
For the molecule B19, the binding signal stood at 0.478 enrichment R.
B20: the binding signal amounted to 3.8 enrichment R.

Source of the values: publication PMC12136788.
